Source: PubChem BioAssay
Records with an inconclusive call do not appear. Calls of active or inactive are those of the source.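 Rule for the calls, unless noted: active = viability loss from added drug above about 55%, and viability with drug at most 40%, in both replicates (limit read from the data, passing the limit was not always enough); inconclusive = both conditions met in only one replicate; inactive = neither replicate meets both conditions.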

Legend:
[1] = Her2 expression decrease, cell viability multiplex – SKBR3 breast tumor cells, AlphaScreen, ATP viability, primary screen (AID 461;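 active = Her2 level under about 52% in both replicate screens, with viability over 70% of control, limit read from the data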;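 for Her2 level: lower value means less Her2 protein in the cells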;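 for viability: percent of carrier control wells set as 100% viability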); conditions: SKBR3 Her2 protein level, 18-24 h, measured here: SKBR3 viability, ATP luminescence, at 10 µM
[2] = biological target: Receptor tyrosine-protein kinase erbB-2 (Homo sapiens) (UniProt P04626); test: as above; conditions: 18-24 h, at 10 µM, stronger effect = lower value
[3] = reduced viability of SK-BR-3 breast cancer cells – cell-based, 24 h, human, pilot screen (AID 572;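 active = viability at or below 10% of carrier control in both of two separate runs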;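 note: compound exposure lasted between 18 and 24 h rather than exactly 24 h; 100% = carrier-treated control wells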); conditions: SK-BR-3 viability, CellTiter-Glo luminescence, at 10 µM, stronger effect = lower value
[4] = HUVEC growth inhibition – cell-based, human, primary screen (AID 575;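 active = viability at or below 30% in both replicate assays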;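 note: 100% = median of untreated cell wells with 0.1% DMSO on each plate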); conditions: HUVEC proliferation, CellTiter-Glo luminescence, 72 h; at 10 µM; stronger effect = lower value
[5] = H69AR cell proliferation blockers – human, duplicate replicates, primary screen (AID 580;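 active = viability at or under a set limit in both replicates, limit being median viability minus 3 SD, cut at about 48% in these data, passing the limit was not always enough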;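 note: 100% = mean luminescence of untreated wells and 0% = no signal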); conditions: H69AR lung tumor cells viability, ATP luminescence, 72 h; at 10 µM; stronger effect = lower value
[6] = MRP1 drug-resistance reversers in H69AR cells – cell-based, doxorubicin co-treatment, pilot screen (AID 601); conditions: CellTiter-Glo, 72 h, at 10 µM; for differential viability (reversal): stronger effect = higher value
[7] = yeast transport mutant growth inhibition pilot in 384-well plates, post-Golgi transport modulator project (AID 636; in the data active = inhibition above about 31%); conditions: absorbance 615 nm, about 18 h, stronger effect = higher value
[8] = growth suppression of yeast trafficking mutant, preliminary HTS, modulators of trafficking downstream of Golgi apparatus project, 1536-format plate, OD 615 nm (AID 637; in the data active = inhibition above about 30%); conditions: yeast transport mutant growth, absorbance 615 nm, 18 h; stronger effect = higher value
[9] = S. cerevisiae growth inhibition in permissive medium (OD615), pilot counter-assay for S. cerevisiae lifespan shortening project, permissive growth control (AID 705;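 active = growth inhibition above 25% in both replicates, a cutoff set 3 SD above the mean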); conditions: OD615, 24 h, at 10 µM, stronger effect = higher value
[10] = S. cerevisiae growth inhibition in restrictive medium, OD615, pilot screen, restrictive growth control, yeast lifespan reduction project (AID 706;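 active = growth inhibition above a set limit, 3 SD over mean compound inhibition, in both replicates, cut at about 43% in these data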;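 note: modified DeaD lifespan yeast strain shifted to restrictive glucose medium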); conditions: OD615, 48 h, at 10 µM, stronger effect = higher value
[11] = doxorubicin toxicity protection in MRP-1 cells – H69AR cells, CellTiter-Glo, duplicate, MRP-1 activator project, pilot screen (AID 807;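 active = viability increase at or above a cutoff of the median across tested compounds plus 3 SD, cut at about 8.5% in these data, passing the limit was not always enough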;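 note: compound pretreatment 18-22 h then 72 h combined with doxorubicin; 0% = doxorubicin alone and 100% = vehicle without doxorubicin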); conditions: H69AR viability with doxorubicin, CellTiter-Glo luminescence; at 10 µM; stronger effect = higher value
[12] = viability of HCT116 without oncogenic beta-catenin – human colon tumor cells, pilot screen (AID 823;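 active = cell viability at or below a set limit in both duplicate runs, the limit being the all-compound median minus 4 SD, cut at about 23% in these data, passing the limit was not always enough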;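 note: 0% = wells killed by 20 µM Hyamine and 100% = untreated DMSO cell wells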); conditions: HCT116 beta-catenin knockout viability, CellTiter-Glo, 60 h; at 10 µM; stronger effect = lower value
[13] = viability of PTEN-null HCT116 cells – cell-based, HCT116 clonal line, CellTiter-Glo, pilot screen (AID 824;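 active = viability at or below 27.92% in each of two runs, the all-compound median minus 4 SD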;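 note: 0% = 20 µM Hyamine control and 100% = vehicle cell control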); conditions: HCT116 PTEN-deleted viability, 60 h, at 10 µM, stronger effect = lower value
[14] = RAM pathway blockade in budding yeast – dse1pr::URA3 reporter, 5-FOA selection, pilot screen (AID 869;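 active = inhibition over a set limit, the all-compound mean plus 3 SD, in both replicate runs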;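 note: 0% = DMSO wells with no growth and 100% = 10 µM 1-NA-PP1 with full growth; RAM network block rescues cells from 5-FOA so hits raise OD615 growth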); conditions: S. cerevisiae dse1pr::URA3 5-FOA growth, OD615, 2 d; at 10 µM; stronger effect = higher value; strain carries analog-sensitive mutant Cbk1 kinase
[15] = RAM signaling pathway blockade in yeast – S. cerevisiae, Pdr1DBD-CYC8 efflux-inhibited sensitized strain, primary screen (AID 1298;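 active = RAM network inhibition above 8.4% in each of two replicates, 3 SD over the compound average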;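 note: 0% = DMSO untreated cells without growth and 100% = 10 µM 1-NA-PP1 full growth; higher means more yeast growth rescued from 5-FOA killing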); conditions: S. cerevisiae cbk1-as DSE1-URA3 strain, 5-FOA growth OD615, 2 d; at 50 µM; stronger effect = higher value
[16] = H69AR cells + 2 uM doxorubicin, measured here: viability with 2 uM doxorubicin, stronger effect = lower value
[17] = H69AR cells, compound alone cytotoxicity

Sequence of Receptor tyrosine-protein kinase erbB-2 (Homo sapiens) (P04626 whole entry, looked up): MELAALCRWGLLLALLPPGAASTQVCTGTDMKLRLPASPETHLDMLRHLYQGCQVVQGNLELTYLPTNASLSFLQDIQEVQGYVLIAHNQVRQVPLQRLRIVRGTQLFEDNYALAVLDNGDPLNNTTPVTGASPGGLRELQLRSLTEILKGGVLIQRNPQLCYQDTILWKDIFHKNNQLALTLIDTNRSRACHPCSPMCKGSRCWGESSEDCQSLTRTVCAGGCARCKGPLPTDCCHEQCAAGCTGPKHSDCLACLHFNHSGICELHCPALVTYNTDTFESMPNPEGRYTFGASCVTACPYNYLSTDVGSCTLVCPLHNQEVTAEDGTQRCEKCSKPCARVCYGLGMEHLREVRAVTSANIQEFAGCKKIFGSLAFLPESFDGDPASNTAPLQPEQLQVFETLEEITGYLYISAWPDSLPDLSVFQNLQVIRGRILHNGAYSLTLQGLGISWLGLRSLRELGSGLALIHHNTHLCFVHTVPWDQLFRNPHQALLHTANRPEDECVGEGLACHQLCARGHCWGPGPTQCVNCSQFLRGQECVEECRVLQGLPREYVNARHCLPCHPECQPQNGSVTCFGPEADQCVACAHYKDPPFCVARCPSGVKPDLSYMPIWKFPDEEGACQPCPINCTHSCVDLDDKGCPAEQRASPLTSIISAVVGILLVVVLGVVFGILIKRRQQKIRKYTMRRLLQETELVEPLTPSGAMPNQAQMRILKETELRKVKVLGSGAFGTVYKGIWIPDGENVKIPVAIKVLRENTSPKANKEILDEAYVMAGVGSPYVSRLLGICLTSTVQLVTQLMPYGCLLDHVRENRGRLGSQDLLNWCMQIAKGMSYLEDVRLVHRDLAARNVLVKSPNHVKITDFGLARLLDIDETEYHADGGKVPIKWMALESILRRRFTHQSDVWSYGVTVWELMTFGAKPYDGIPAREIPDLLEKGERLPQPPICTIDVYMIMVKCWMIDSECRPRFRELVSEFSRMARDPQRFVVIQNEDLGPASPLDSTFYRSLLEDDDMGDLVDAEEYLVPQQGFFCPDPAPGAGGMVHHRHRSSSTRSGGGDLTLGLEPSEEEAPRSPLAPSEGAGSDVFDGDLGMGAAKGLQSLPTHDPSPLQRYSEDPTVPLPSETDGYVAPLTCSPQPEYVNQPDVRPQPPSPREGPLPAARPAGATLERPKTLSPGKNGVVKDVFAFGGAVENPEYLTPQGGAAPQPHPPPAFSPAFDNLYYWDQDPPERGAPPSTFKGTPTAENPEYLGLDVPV

| SMILES | viability [1] [%] | Her2 level [2] | viability [3] | viability [4] | viability [5] | differential viability (reversal) ([6]; H69AR cells + 2 uM doxorubicin) | viability [6, 16] [%] | viability [6, 17] [%] | inhibition [7] | inhibition [8] | growth inhibition [9] | growth inhibition [10] | viability increase [11] | viability [12] | viability [13] | inhibition [14] | RAM network inhibition [15] |
| --- | --- | --- | --- | --- | --- | --- | --- | --- | --- | --- | --- | --- | --- | --- | --- | --- | --- |
| N#CCCN1CCN(S(=O)(=O)c2ccc(S(=O)(=O)NC3CCCC3)cc2)CC1 | 88.5 | 124% (inactive) | 88.5% (inactive) | 99.3% (inactive) | 107% (inactive) | 33.5% (inactive) | 73.1 | 107 | -3.46% (inactive) | -8% (inactive) | -9.39% (inactive) | -4.06% (inactive) | -0.87% (inactive) | 101% (inactive) | 100% (inactive) | 2.69% (inactive) | 3.21% (inactive) |
| COc1ccccc1C(=O)OCn1nnc2ccccc2c1=O | 96.5 | 98% (inactive) | 96.5% (inactive) | 78.8% (inactive) | 99.5% (inactive) | -15.4% (inactive) | 115 | 99.5 | -4.27% (inactive) | 1.17% (inactive) | -11.2% (inactive) | -10.4% (inactive) | -0.53% (inactive) | 95% (inactive) | 91.2% (inactive) | 0.655% (inactive) | 0.92% (inactive) |
| Cc1cc(C)cc(N(CC(=O)Nc2cccc(C)n2)S(=O)(=O)c2c(C)noc2C)c1 | 88.5 | 97% (inactive) | 88.5% (inactive) | 92.3% (inactive) | 85.6% (inactive) | 11.8% (inactive) | 73.8 | 85.6 | -0.64% (inactive) | -2% (inactive) | -12.3% (inactive) | -11.5% (inactive) | -4.06% (inactive) | 73.4% (inactive) | 71.9% (inactive) | 0.94% (inactive) | 5.69% (inactive) |
| COc1ccc(C(=O)Oc2c(CN3CCOCC3)cc(Cl)c3cccnc23)cc1OC | 93 | 95.5% (inactive) | 93% (inactive) | 71.8% (inactive) | 1.58% (active) | -0.17% (inactive) | 1.75 | 1.58 | -5.87% (inactive) | -6.23% (inactive) | -12.6% (inactive) | -19.1% (inactive) | -8.29% (inactive) | 9.93% (active) | 5.98% (active) | 1.39% (inactive) | 0.26% (inactive) |
| Cc1ccnc2c(N3C(=O)C4C5C=CC(C5)C4(C)C3=O)cccc12 (stereo not drawn) | 98 | 102% (inactive) | 98% (inactive) | 105% (inactive) | 92.9% (inactive) | 1.47% (inactive) | 91.4 | 92.9 | -3.47% (inactive) | -5.5% (inactive) | -20.2% (inactive) | -11.7% (inactive) | -0.94% (inactive) | 93.3% (inactive) | 95.5% (inactive) | 1.86% (inactive) | -1.63% (inactive) |
| O=C(O)c1ccccc1S(=O)(=O)NCC(O)COc1ccc(Br)cc1 (stereo not drawn) | 102 | 84.5% (inactive) | 102% (inactive) | 119% (inactive) | 99.9% (inactive) | 6.29% (inactive) | 93.6 | 99.9 | -2.47% (inactive) | -1.17% (inactive) | -17.1% (inactive) | -22.2% (inactive) | 0.84% (inactive) | 97.9% (inactive) | 100% (inactive) | 1.09% (inactive) | 7.5% (inactive) |
| CCOC(=O)C1CCN(C(=O)CN(c2ccc(Cl)c(C(F)(F)F)c2)S(C)(=O)=O)CC1 | 112 | 100% (inactive) | 112% (inactive) | 107% (inactive) | 92.1% (inactive) | -9.81% (inactive) | 102 | 92.1 | -0.65% (inactive) | -2.5% (inactive) | -11.9% (inactive) | -8.95% (inactive) | -3.24% (inactive) | 88.1% (inactive) | 84.7% (inactive) | -0.1% (inactive) | 0.63% (inactive) |
| Clc1ccc(Nc2ncnc3c2cnn3-c2ccccc2)cc1 | 116 | 90.5% (inactive) | 116% (inactive) | 86% (inactive) | 78.7% (inactive) | 7.29% (inactive) | 71.4 | 78.7 | -4% (inactive) | 0% (inactive) | -10.8% (inactive) | -13.1% (inactive) | -2.81% (inactive) | 81.7% (inactive) | 74.8% (inactive) | 0.855% (inactive) | -0.47% (inactive) |
| Cc1ccc(C)c2[nH]c(=O)c(CCNC(=O)CC(C)(C)C)cc12 | 88 | 105% (inactive) | 88% (inactive) | 103% (inactive) | 90.9% (inactive) | 21.2% (inactive) | 69.7 | 90.9 | -4.27% (inactive) | -4.5% (inactive) | -4.09% (inactive) | -11.6% (inactive) | 1.59% (inactive) | 104% (inactive) | 92.6% (inactive) | 1.04% (inactive) | 4.85% (inactive) |
| CCCCOc1ccc(-c2ncc(Cl)cn2)cc1 | 110 | 117% (inactive) | 110% (inactive) | 119% (inactive) | 93.9% (inactive) | 9.19% (inactive) | 84.8 | 93.9 | -4.94% (inactive) | 0.83% (inactive) | -14.9% (inactive) | -12.5% (inactive) | 3.52% (inactive) | 86.9% (inactive) | 96.8% (inactive) | 1.26% (inactive) | 3.37% (inactive) |
| CCOC(=O)N1CCN(Cc2nc3c(c(=O)n(C)c(=O)n3C)n2Cc2ccc(F)cc2)CC1 | 86.5 | 101% (inactive) | 86.5% (inactive) | 92.9% (inactive) | 72.6% (inactive) | -0.205% (inactive) | 72.8 | 72.6 | -4.27% (inactive) | 3.67% (inactive) | -5.48% (inactive) | 5.73% (inactive) | -3.14% (inactive) | 93.3% (inactive) | 81.7% (inactive) | 0.44% (inactive) | 0.36% (inactive) |
| CCOC(=O)c1ccc(NS(=O)(=O)c2ccc3c(c2)oc(=O)n3C)cc1 | 132 | 118% (inactive) | 132% (inactive) | 118% (inactive) | 113% (inactive) | 7.4% (inactive) | 105 | 113 | -0.77% (inactive) | -2.17% (inactive) | -0.745% (inactive) | 3.2% (inactive) | 1.82% (inactive) | 101% (inactive) | 86.4% (inactive) | 0.865% (inactive) | 2.11% (inactive) |
| COC(=O)CN1C(=O)C(O)(CC(=O)c2ccc(Cl)cc2)c2ccccc21 (stereo not drawn) | 87.5 | 88.5% (inactive) | 87.5% (inactive) | 94.4% (inactive) | 70.5% (inactive) | -21.3% (inactive) | 91.8 | 70.5 | -6.8% (inactive) | 5% (inactive) | -0.49% (inactive) | -8.47% (inactive) | -3.44% (inactive) | 87.3% (inactive) | 91.5% (inactive) | 1.81% (inactive) | 0.35% (inactive) |
| c1ccc(C(Cc2nc(-c3ccccn3)no2)c2ccccc2)cc1 | 96 | 94% (inactive) | 96% (inactive) | 92.8% (inactive) | 95.2% (inactive) | -11.8% (inactive) | 107 | 95.2 | -4.03% (inactive) | 1.8% (inactive) | -9.91% (inactive) | 12.9% (inactive) | -2.01% (inactive) | 89.7% (inactive) | 82.5% (inactive) | 1.98% (inactive) | 6.08% (inactive) |
| Cc1nnc(SCC(=O)Nc2ccc3c4c(cccc24)CC3)n1C | 102 | 79% (inactive) | 102% (inactive) | 93.2% (inactive) | 86.9% (inactive) | 0.115% (inactive) | 86.8 | 86.9 | -6.08% (inactive) | -3.83% (inactive) | -0.36% (inactive) | -5.08% (inactive) | -4.3% (inactive) | 92.9% (inactive) | 89.8% (inactive) | 3.25% (inactive) | 3.77% (inactive) |
| Cc1cccc(OCCNC(=O)c2ncn[nH]2)c1 | 100 | 108% (inactive) | 100% (inactive) | 92.5% (inactive) | 91.9% (inactive) | 3.36% (inactive) | 88.5 | 91.9 | 0% (inactive) | -5.17% (inactive) | -12.5% (inactive) | -4.79% (inactive) | 0.64% (inactive) | 94.2% (inactive) | 99.7% (inactive) | 1.01% (inactive) | -0.32% (inactive) |
| Cn1c(SCC(=O)Nc2ccc(F)cc2)nnc1-c1cccnc1 | 93 | 106% (inactive) | 93% (inactive) | 96.5% (inactive) | 104% (inactive) | 12.8% (inactive) | 90.8 | 104 | -3.87% (inactive) | -2.5% (inactive) | -8.06% (inactive) | 0.86% (inactive) | 2.18% (inactive) | 104% (inactive) | 101% (inactive) | 0.43% (inactive) | 4.04% (inactive) |
| CCCOc1ccc2ccccc2c1/C=N/n1cnnc1 | 93 | 91% (inactive) | 93% (inactive) | 66.7% (inactive) | 72.3% (inactive) | 3.08% (inactive) | 69.2 | 72.3 | -3.08% (inactive) | 2.67% (inactive) | -0.81% (inactive) | 6.62% (inactive) | -5.76% (inactive) | 92.4% (inactive) | 80.9% (inactive) | -0.575% (inactive) | -1.74% (inactive) |
| Cc1nnc(SCC(=O)Nc2sc3c(c2C#N)CCCC3)[nH]c1=O | 95.5 | 91.5% (inactive) | 95.5% (inactive) | 88.3% (inactive) | 102% (inactive) | 4.41% (inactive) | 97.4 | 102 | -3.38% (inactive) | -4.83% (inactive) | 1.05% (inactive) | 10.9% (inactive) | -2.28% (inactive) | 103% (inactive) | 101% (inactive) | 0.455% (inactive) | 3.34% (inactive) |
